For 92 compounds, inhibition results are on record in PubChem BioAssay AID1021 (Emory University Molecular Libraries Screening Center, 2008).

In all, about 220,000 compounds went through this assay and about 2,100 (0.95%) were called active. The sample as a whole holds a higher share of actives than the screen did. A number with no mark means an inactive call.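 The calls were made as follows: active = compounds that cut the binding signal by more than half at the single screening dose; inactive = the rest.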

The test deals with Induced myeloid leukemia cell differentiation protein Mcl-1 (Homo sapiens) (UniProt Q07820). As to the kind of experiment: Mcl-1/Bid binding inhibitors, primary screen, biochemical, TR-FRET, 1536-well (AID 1021).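 Also: His-tagged Mcl-1 with europium anti-His antibody binding Bid BH3 peptide; 0% = Mcl-1 plus peptide wells and 100% = peptide-only wells.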 As to conditions: TR-FRET Mcl-1/Bid-Dy647 peptide binding, at 21.7 µM, active compounds read high.
Sequence of Induced myeloid leukemia cell differentiation protein Mcl-1 (Homo sapiens) (Q07820 whole entry, looked up): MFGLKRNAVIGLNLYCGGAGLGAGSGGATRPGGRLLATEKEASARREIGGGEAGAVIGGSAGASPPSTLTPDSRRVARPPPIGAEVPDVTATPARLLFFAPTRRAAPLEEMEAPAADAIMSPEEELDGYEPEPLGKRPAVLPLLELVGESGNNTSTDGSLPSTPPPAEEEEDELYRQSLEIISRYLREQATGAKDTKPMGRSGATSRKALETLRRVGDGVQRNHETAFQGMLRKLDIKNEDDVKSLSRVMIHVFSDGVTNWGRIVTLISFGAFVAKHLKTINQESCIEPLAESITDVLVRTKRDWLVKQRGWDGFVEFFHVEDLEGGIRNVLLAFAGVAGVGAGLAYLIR
`Cn1c(SCc2nc3ccccc3s2)nnc1-c1ccc2c(c1)OCO2`: the inhibition was 85.9% (active).
As for `CN(C)CCCO/N=C(\c1ccccc1)c1ccncc1`, the inhibition is 54.2% (active).
In the case of `CCN(CC)c1ccc(S(=O)(=O)N2CCOCC2)cc1NC(=O)CSc1cccc[n+]1[O-]`, the inhibition is -69%.
With `O=[N+]([O-])c1cccc(Nc2c3ccccc3nc3ccccc23)c1`, the inhibition was -10.4%.
On to `Cc1cc(N2CCN(c3ccccc3)CC2)nc(N2CCOCC2)n1`, for which the inhibition is -98.4%.
`COc1ccccc1NC(=O)CSc1nc2sc(C)c(C)c2c(=O)n1Cc1ccco1`: the inhibition is -24.2%.
For `O=C(Nc1nnc(SCc2ccccc2)s1)c1ccco1`, the inhibition was -46.6%.
For `CCOC(=O)c1cn(CC)c2cc(F)c(F)cc2c1=O`, the inhibition was -8.08%.
As to `CN(C)c1ccc(Nc2c3c4c(cccc4n(C)c2=O)C(=O)c2ccccc2-3)cc1`, the inhibition is 59.4% (active).
The figure for `CC(C)n1c(=S)[nH]c2cc(C(F)(F)F)ccc21` is -33.7%; for `O=C(O)CC1(CC(=O)Nc2cccc(C(F)(F)F)c2)CCCC1` it is -7.96%; for `O=c1c2ccccc2nc(CSc2nnnn2-c2ccccc2)n1-c1ccccc1` it is 67% (active).
The result for `O=S(=O)(c1ccccc1)N(CC(O)CN1CCCCC1)c1ccccc1` (configuration not stated) reads -28.8%.
For `CN(C)c1ccc(/C=C/C(=O)c2ccc(O)cc2)cc1[N+](=O)[O-]`, the inhibition is -2.27%.
As to `CCNCCC(=O)N1c2ccccc2Sc2ccc(NC(=O)OCC)cc21`, the inhibition is -12.2%.
Regarding `Cc1cc(C)c(C2C3=C(Nc4c2c(C)nn4-c2ccccn2)c2ccccc2C3=O)c(C)c1` (configuration not stated), the inhibition is -27.1%.
Consider `CCOC(=O)c1ccc(COC(=O)c2cc(=O)[nH]c3ccccc23)o1`, for which the inhibition is -9.7%.
For `Cc1ccc(NC(=S)N2CCN(c3ncccn3)CC2)cc1C`, the inhibition is 92.2% (active).
With `O=C(Nc1cccnc1)c1cc2cc(Br)ccc2oc1=O`, the inhibition is 59.5% (active).
As for `Cc1ccc(N2CCN(/N=C/c3cccs3)CC2)cc1`, the inhibition is -7.6%.
As to `COc1ccc2c(c1)C(C)=CC(C)(C)N2C(=O)Nc1ccccc1`, the inhibition is -36.6%.
As to `COC(=O)NNC1=CC(=O)CC(C)(C)C1`, the inhibition is -13.6%.
The result for `COc1ccc2[nH]c(=S)cc(C)c2c1` reads -43.7%.
For the compound `COc1cc(OC)cc(C(=O)Nc2ccc(-c3nc4ccccc4o3)c(O)c2)c1`, the inhibition was 70.7% (active).
For the compound `Cc1nccc(-c2ccc(-n3c(C)ccc3C)cc2)n1`, the inhibition is 6.3%.
`Cn1cccc1/C=N/NC(=O)CNc1cccc2ccccc12`: the inhibition is -45.9%.
As to `CN(C)C(=O)c1nc2ccc(Cl)cn2c1CNCc1cccc(OC(F)(F)F)c1`, the inhibition is -1.45%.
In the case of `CCN(CC)CCCN=C(N)N`, the inhibition was -18.1%.
The result for `CNC(=O)c1cccc2nc3ccccc3nc12` reads -18.3%; that for `Cc1ccc(NC(=O)c2nc[nH]c2C(=O)N[C@@H](CCCCNC(=O)OC(C)(C)C)C(=O)OC(C)(C)C)cc1`, -46.2%; that for `COc1cccc(-c2nnc(SCCOc3ccc4c(C)cc(=O)oc4c3)o2)c1`, -1.18%.
As to `Cc1ccc(-c2nn(-c3cccc(F)c3)cc2CNCCc2ccncc2)o1`, the inhibition was -20.2%.
Turning to `Cc1nn(C)c(C)c1Sc1ccccc1N`, the inhibition was -33.5%.
The figure for `O=C(O)CC1S/C(=N\N=C/c2ccccc2O)N(c2ccc(O)cc2)C1=O` (configuration not stated) is -24.9%; for `Cc1ccc(N2CCN(C3=NC(=O)/C(=C\c4cccs4)S3)CC2)cc1` it is 97.7% (active); for `O=C(O)/C=C/c1cn(Cc2ccccc2)nc1-c1cccs1` it is -0.35%.
For the compound `CCS(=O)(=O)c1ccc2oc(SCC(=O)N3c4ccccc4CC3C)nc2c1` (configuration not stated), the inhibition was -1.51%.
On to `CCC(CC)C(=O)N1CC(=O)Nc2ccc(Br)cc2C1c1ccccc1` (configuration not stated), for which the inhibition is -3.97%.
The result for `C#CCOCCOCCOCCNc1nc(N2CCN(C(=O)[C@H](CCC(=O)O)n3cc(C(N)CO)nn3)CC2)nc(N2CCN(C(=O)[C@H](Cc3ccc(O)cc3)n3cc(C(N)[C@H](C)CC)nn3)CC2)n1` (some centres not stated) reads 62.7% (active); that for `COC(=O)N/N=C/c1ccc(-c2ccc(Cl)c(Cl)c2)o1`, 15.5%.
`CCOC(=O)/C(C#N)=C/c1cn(CCC(=O)O)nc1-c1ccc(Br)cc1`: the inhibition was 39.2%.
Turning to `O=C(COC(=O)Cn1cnc2ccccc21)Nc1cccc2c1C(=O)c1ccccc1C2=O`, the inhibition was 52.5% (active).
As to `COc1ccc(CCNc2cc(C)nc3c(-c4ccc(Cl)cc4)c(C)nn23)cc1OC`, the inhibition was 5.91%.
In the case of `COc1cc(/C=N/NC(=O)CCc2n[nH]c(=O)[nH]c2=O)ccc1O`, the inhibition is -25.6%.
Turning to `O=[N+]([O-])C(=c1ccc2c(c1)N1C3=C(CCCC3)CC3CCCCC31N=2)[N+](=O)[O-]` (configuration not stated), the inhibition is 78.9% (active).
Consider `COc1cccc(OC)c1CN(C)C(=O)c1cnccc1C(F)(F)F`, for which the inhibition is -18.2%.
As to `Brc1ccc(CSc2ccc(-c3ccco3)nn2)cc1`, the inhibition was -15.8%.
Regarding `O=C(C(NS(=O)(=O)c1cccc2nsnc12)c1ccccc1)N1CCN(c2ccccc2)CC1` (configuration not stated), the inhibition was -29.6%.
The figure for `COc1ccc(Nc2ncnc3sc(-c4ccccc4)cc23)c(OC)c1` is -15%; for `O=C(COC(=O)c1cccc(Br)c1)Nc1cccc2c1C(=O)c1ccccc1C2=O` it is 8.65%; for `C#CCOCCOCCOCCNc1nc(N2CCN(C(=O)[C@H](Cc3ccc(O)cc3)n3cc(C(N)CC(C)C)nn3)CC2)nc(N2CCN(C(=O)[C@H](CCC(=O)O)n3cc(C(N)[C@H](C)CC)nn3)CC2)n1` (some centres not stated) it is 2.45%.
The figure for `Oc1c(Cl)cc(Cl)c(Cl)c1Cc1c(O)c(Cl)cc(Cl)c1Cl` is 100% (active).
The result for `Cn1c2ccccc2c2cc(/C=C(\NC(=O)c3ccccc3)C(=O)NCC(=O)O)ccc21` reads -1.08%; that for `O=C(CN1CCCC1)N1CCN(c2ccccc2)CC1`, -53.9%; that for `O=C(CSc1nc2ccccc2o1)N/N=C/c1ccccc1C(=O)O`, -19.1%.
`COc1ccc(C(=O)COC(=O)COc2ccc(C)c(C)c2)cc1`: the inhibition was 11.1%.
On to `O=S(=O)(c1ccc(-c2ccccc2)cc1)N1CCCC1`, for which the inhibition is -19.2%.
`COc1ccc2c(c1)C(C)=CC(C)(C)N2C(=O)CNCc1ccc2c(c1)OCO2`: the inhibition was 62% (active).
As for `CCC(=O)Nc1cccc(C2=NOC3(C2)C[C@@H](C(N)=O)N(C(=O)c2cc([N+](=O)[O-])cc([N+](=O)[O-])c2C)C3)c1` (some centres not stated), the inhibition was -35.2%.
For `COc1cccc(/C=N/Nc2cc(C)nc(-c3ccccc3O)n2)c1O`, the inhibition is -54.1%.
As to `CCc1cc2cc(OC)ccc2nc1SCC(=O)Nc1cc(OC)c(OC)cc1C(=O)O`, the inhibition was -3.27%.
The figure for `CCn1c(COc2ccccc2)nnc1SCC(=O)NCc1ccco1` is -25.4%; for `NC(=O)c1ccc(NC(=O)COC(=O)C(Cc2ccccc2)NC(=O)c2ccccc2)cc1` (configuration not stated) it is -18.9%; for `Cc1ccc(S(=O)(=O)/N=C(/Nc2ccccn2)c2ccc(Cl)cc2)cc1` it is 1%.
As for `O=C(C1CCCO1)N(c1ccc(F)cc1)C1C=CS(=O)(=O)C1` (configuration not stated), the inhibition was -15.9%.
`Cc1ccc(-c2nc3ccccc3[nH]c2=O)cc1`: the inhibition is -0.25%.
`Cc1ccc(-c2cc(C(=O)NCc3cn(C)nc3C)c3cc(Br)ccc3n2)cc1`: the inhibition was 57.4% (active).
On to `O=[N+]([O-])c1cccc(C2=NCCS2)c1`, for which the inhibition was -9.78%.
The result for `CCOC(=O)c1c(NC(=O)c2cccs2)sc(C)c1C` reads -14.7%; that for `COc1cccc(C(=O)Nc2cccnc2)c1OC`, -18.8%; that for `COC(=O)c1cc(=O)n(-c2c(Cl)cc(C(F)(F)F)cc2Cl)[nH]1`, -6.09%.
Turning to `O=C(CN1CCCCCC1)NCCN1C(=O)S/C(=C\c2ccccc2Cl)C1=O`, the inhibition is -7.27%.
On to `Cc1c(/C=N/N2C(=O)C3C4C=CC(C4)C3C2=O)c2ccccc2n1C` (configuration not stated), for which the inhibition was 59.1% (active).
For `CCOC(=O)C(NC(=O)CC(C)C)(Nc1sc2c(c1C(N)=O)CCCC2)C(F)(F)F` (configuration not stated), the inhibition is -1.21%.
In the case of `CC(Sc1nc2cc(Cl)ccc2s1)C(=O)Nc1ccc2c(c1)OCO2` (configuration not stated), the inhibition is -1.87%.
As for `CC(C)c1ccc2c(c1)c(SC(C)(C)C)c(CC(C)(C)C(=O)O)n2Cc1ccc(Cl)cc1`, the inhibition is 83.2% (active).
Consider `CCOC(=O)N/N=C1\CC(C)S(=O)(=O)c2ccc(Cl)cc21` (configuration not stated), for which the inhibition was -6.47%.
Take `COC(=O)CCCC1=CC2=C(c3ccccc3)C(=O)C(C)(OC(=O)C3CCCC3)C(=O)C2=CN1c1ccc(OC)cc1` (configuration not stated): the inhibition is -60.4%.
With `S=C(NNC(=S)NC1CC2C=CC1C2)NC1CC2C=CC1C2` (configuration not stated), the inhibition was -96.2%.
With `O=C(Cn1nnc(-c2ccccc2)n1)NCc1ccccc1`, the inhibition is -1.82%.
On to `O=[N+]([O-])c1ccc(N2CCSCC2)cc1O`, for which the inhibition is -15.7%.
As for `CNS(=O)(=O)c1ccc(N2CCCC2=O)c([N+](=O)[O-])c1`, the inhibition is -4.05%.
Regarding `COc1cc(CNC2CCCCC2)c(Br)cc1OC1CCCC1`, the inhibition was -29.9%.
As to `Cc1ccc(S/C(=N\S(=O)(=O)c2ccc(Cl)cc2)c2ccccc2)cc1`, the inhibition is 61.7% (active).
Regarding `COc1ccc(C(=O)NCC(=O)N/N=C/c2ccc([N+](=O)[O-])o2)cc1OC`, the inhibition is -51.1%.
The figure for `CC(O)CNCCOc1cccc(Oc2ccccc2)c1` (configuration not stated) is -8.32%; for `COc1cccc(NC(=O)C2c3cc(OC)c(OC)cc3C(=O)N(C)C2c2cccnc2)c1` (configuration not stated) it is 84.2% (active); for `c1ccc2sc(NN=C3CCCC3)nc2c1` it is -7.33%.
The result for `C#CCOCCOCCOCCNc1nc(N2CCN(C(=O)C(Cc3ccc(O)cc3)n3cc(C(N)CC(C)C)nn3)CC2)nc(N2CCN(C(=O)C(Cc3ccc(O)cc3)n3cc(C(N)C(C)CC)nn3)CC2)n1` (configuration not stated) reads -1.6%.
On to `CSc1nc(C)cc(SC(C(C)=O)C(=O)Nc2ccccc2)n1` (configuration not stated), for which the inhibition was -18.3%.
For the compound `Cc1nc2nc[nH]n2c(=O)c1C/C=C/c1ccccc1`, the inhibition was -22.4%.
`COc1ccc(CN(C)C(=S)Nc2ccc(Cl)cc2Cl)cc1`: the inhibition was -35.5%.
